The subject of this test is VDR:RXRa (NR concentration 270 nM, RXRa partner concentration 90 nM). As to the kind of experiment: PBM binding z-score (relative to random genomic background probes); higher = stronger binding; sequences stand for … in GC…GCGATTGACAGCGTAGAATGAAGG
The protocol: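 Protein-binding microarray (Agilent 4x180K custom design, double-stranded 60-nt probes: 5' GC cap, 34-nt variable region, 24-nt constant primer region; full probe sequence given). Purified or IVT nuclear receptor:RXRα heterodimers (3:1 NR:RXRα, mostly 270:90 nM) or homodimers were incubated for 1 h in PBS with 2% milk and no ligand, then detected with Alexa488 antibodies. Fluorescence from o1-orientation probes (~5 replicates averaged) was converted to z-scores against 500 random hg19 background probes. Variable regions are seed direct-repeat (DR0–DR5) sites, all their single-nucleotide variants and half-site ablations.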
On to ATCTCTAGGTAACGAGTTCAGTGAAAGAGAGGAC, for which the PBM binding z-score worked out at 3.5.

The sequence GCGACTGGGGCATCAGCAGGTTACCATTACTTAA had a PBM binding z-score of -0.244.

The sequence TCTATTAGTTGATTAGGGCATCCGAAACAGCGGA registered a PBM binding z-score of 0.719.

In the case of TGAATGACGTTATAAGATCAGGGAACGTTGCAAA, the PBM binding z-score amounted to 0.104.

In turn, CCACACAGGTGAAAGGTAACTCAGTCTGGTACGC registered a PBM binding z-score of 1.05.

On to TGAATGAGGTTTTAAGATCAGGGAACGTTGCAAA, for which the PBM binding z-score was -0.241.

The sequence CTCGAAAGGTCGGTAGAGGTGAGTATACGGATAA displayed a PBM binding z-score of 2.05.

Sequence CGTCCAAGCTCAAAGGTCAGTGAAGAGATGACGG had a PBM binding z-score of 2.31.

Sequence ACTAGAAGGCCAAGTTTGGGTCACTCAAACAAAG yielded a PBM binding z-score of 1.28.

Take GCTTGTCGATCAAGGTTAAGAAAGACTAAGCTAA: the PBM binding z-score was -0.0633.

TTACCCAGGTGAGCTGAGGTCGTTGATCCAACTC yielded a PBM binding z-score of 2.93.

CTACCAAGGTGAACAAGGTCGATGATTACTATTC: the PBM binding z-score came to 4.83.

The sequence GCTAGCAGGCCATTTGGGCCACTCAATGACGGGC had a PBM binding z-score of -0.859.

Sequence TCTAGTTGGGCACGGAGGTCACACACGACGGGTA returned a PBM binding z-score of 4.08.

The sequence GATAGCAGGCCATTTGGGTCACTCAATGACGGGC displayed a PBM binding z-score of 1.07.

AGTACAGGGTCATCGTAGGCCAGAGTACGCACAG came in with a PBM binding z-score of 5.08.

The sequence TCTAGTTGATCACGGAGGTCACACACGACGGGTA gave a PBM binding z-score of 3.99.

CGAACTCGGTCATCCAGGACAGTGAATACATTGA gave a PBM binding z-score of 2.61.

As for ACTATTAGTTGAGACGAGGGCACCCGATAGGTTG, the PBM binding z-score was 0.529.

In turn, TCTGCTAGGTCAGTAGGTCAGCTAACGAGCTGCC showed a PBM binding z-score of 0.994.

For the sequence GCTCCTAGGTCAACTGATGGTCAGCTAAAGCTCG, the PBM binding z-score came out at 2.29.

With ACTAGCAGGCCAAGTTTGGGTCGCTCAAACAAAG, the PBM binding z-score is -0.328.

Turning to GCATATAGGTAATACAAGGGGAAAGTCCGATTGT, the PBM binding z-score was -0.0932.

For GGAACGAGGGCAAAGATGATAGCATCTGTCGACG, the PBM binding z-score came to 0.573.

ACAGACAGGTGAGTGAAGGTAACTCGGCTGGACG showed a PBM binding z-score of -0.336.

The sequence CCTAGTAGGCCAGGGTCACTCAAGCATTTCGCTT displayed a PBM binding z-score of 2.7.

For the sequence CTCAAAAGGTCGTGCTCAGGTGAGTATACCAAAC, the PBM binding z-score is 3.5.

Sequence CCTAGCGGGCCAATCTGGGTCACTCAAGGCTTGA yielded a PBM binding z-score of 0.28.

The sequence CCTACTAGGCCATCAGGTCATTGATATCAACGTT came in with a PBM binding z-score of 2.26.

Regarding CCTACTGGGCCATTCAGAGGTCATTGACCATATG, the PBM binding z-score was determined as 3.83.

On to CCTAGTTGGTCAGGAGGTTACACACCGGATATGA, for which the PBM binding z-score came out at 0.869.

In turn, GCTATTAGTTGAAAGGGCAATCGAATGATTCTCG registered a PBM binding z-score of 0.219.

CCTGCTAGGTCATGGTCAGTTAATCTACAGTATG returned a PBM binding z-score of 2.28.

TAGCCTAGGTCATTCCGGGGCCAGTATAGAAAGC: the PBM binding z-score stood at 2.94.

As for CCTCGAAGGACAACAGGAGGTCAGAGCTGCCAGA, the PBM binding z-score stood at 1.73.

Take CCTACTGGACCATTCAGAGGTCATTGATCATATG: the PBM binding z-score is 3.95.

The sequence TCATATAGGTAAATGCTAGGTAAAAGTCCGATCT returned a PBM binding z-score of 0.968.

On to ACTTACGGGTCAACGAGGTTAAAGCACGCGTATA, for which the PBM binding z-score came out at 7.52.

For CTCGAAAGGTCGGTTGATGTGAGTATACGGATAA, the PBM binding z-score was 1.17.

For the sequence CCCGAAAGGTCGGTTGAGGTGAGTATACGGATAA, the PBM binding z-score was 2.57.

Source of the values: the supplement of paper PMC6555819.
